Bioassay records (PubChem)
Hits are enriched below; roughly 6.9% of the tested compounds scored in any of these assays.
CSC inhib – cancer stem cell inhibition; cancer stem cell-like cells viability, luminescence; inhibition, % at 7.5 µM; 1.1% of 300,000 active; AID 2717; in the data active = inhibition above about 75%; inconclusive = no clear call, values can overlap the other calls; tested in HMLE shEcad cells
MPTP inh – permeability transition pore inhibition. inhibition, % at 10 µM. isolated mouse mitochondria, Ca2+ swelling absorbance, 30 min. 1.4% of 360,000 active;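 active = inhibition of 50% or more, scaled per plate between neutral and stimulator controls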
Mdm2 MdmX PPI – inhibitors of human Mdm2/MdmX interaction. O15151+Q00987. SaOS-2 split-luciferase Mdm2/MdmX complementation, luminescence. inhibition, % at 8 µM. 3% of 330,000 active. AID 485346;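 active = inhibition of at least 50% at 8 µM in the primary screen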
Target sequence (O15151 whole entry, looked up): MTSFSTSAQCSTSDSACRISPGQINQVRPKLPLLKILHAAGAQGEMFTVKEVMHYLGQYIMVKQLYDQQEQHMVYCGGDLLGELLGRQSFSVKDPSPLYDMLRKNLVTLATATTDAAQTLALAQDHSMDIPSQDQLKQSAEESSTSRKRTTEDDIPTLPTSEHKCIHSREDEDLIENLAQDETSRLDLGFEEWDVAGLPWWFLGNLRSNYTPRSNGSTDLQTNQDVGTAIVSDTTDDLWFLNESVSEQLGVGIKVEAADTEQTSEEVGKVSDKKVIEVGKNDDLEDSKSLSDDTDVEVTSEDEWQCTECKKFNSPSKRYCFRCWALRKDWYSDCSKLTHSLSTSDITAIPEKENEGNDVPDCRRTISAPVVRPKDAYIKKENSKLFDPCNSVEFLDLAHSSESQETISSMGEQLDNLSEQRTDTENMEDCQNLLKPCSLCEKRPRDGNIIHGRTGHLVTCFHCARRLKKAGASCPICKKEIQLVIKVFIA
Target sequence (Q00987 whole entry, looked up): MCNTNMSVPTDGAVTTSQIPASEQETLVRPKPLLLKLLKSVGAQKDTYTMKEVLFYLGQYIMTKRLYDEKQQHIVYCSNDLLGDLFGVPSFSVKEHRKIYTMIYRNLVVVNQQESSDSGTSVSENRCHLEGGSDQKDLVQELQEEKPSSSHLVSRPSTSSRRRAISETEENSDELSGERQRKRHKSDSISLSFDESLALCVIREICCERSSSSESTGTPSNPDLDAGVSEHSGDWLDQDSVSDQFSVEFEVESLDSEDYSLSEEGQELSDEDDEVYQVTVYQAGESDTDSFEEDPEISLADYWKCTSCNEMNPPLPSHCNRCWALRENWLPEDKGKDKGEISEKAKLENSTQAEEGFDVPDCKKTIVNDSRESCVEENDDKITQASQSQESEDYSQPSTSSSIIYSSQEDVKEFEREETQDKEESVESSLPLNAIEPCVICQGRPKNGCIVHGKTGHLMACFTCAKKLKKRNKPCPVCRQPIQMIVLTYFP
SKKanGAS inh – inhibitors of SKKanGAS S. pyogenes growth in kanamycin (SK-promoter or general growth effect). BacTiter-Glo, 6 h. inhibition, % at 7.5 µM. 1.3% of 300,000 active. AID 1662;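 active = mean replicate score, as percent of positive control median, at least 50; inconclusive = mean below 50 but one replicate at or above 50; inactive = mean and every replicate below 50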;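 note: strain carries kanamycin resistance gene driven by streptokinase promoter and grows in 40 µg/ml kanamycin; loss of luminescence reflects streptokinase promoter inhibition or plain growth inhibition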
Beta cell apopt – blocks beta cell apoptosis; 0.8% of 300,000 active; protection from apoptosis, % (concentration not given with the values); INS-1E cytokine-induced death, ATP luminescence, 48 h; percent of positive-control rescue, neutral wells zero;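 active = Every replicate reaches about 75%, or at least half do and their mean reaches it too, limit read from the data; inconclusive = At least half of replicates reach the limit but their mean does not; inactive = Under half of replicates reach the limit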;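 note: higher means more ATP so stronger rescue from cytokine killing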
NR3A LBD binder – modulators (binders) of human NR3A ligand-binding domain | AID 1259313 | Tm shift relative to glycine control, % at 25 µM | 2.5% of 340,000 active | NR3A LBD differential scanning fluorimetry, Tm shift; 0% = protein alone, 100% = glycine-bound protein;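 active = melting temperature shift of at least 10% of the positive control shift, at one fixed dose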
Numbers stand for hits; n = inactive; u = inconclusive; x = not tested or not shown.

SMILES	CSC inhib	MPTP inh	Mdm2 MdmX PPI	SKKanGAS inh	Beta cell apopt	NR3A LBD binder
CCc1c(C)sc(NC(=S)N2CC(C)OC(C)C2)c1C(=O)OC (stereo not drawn)	n	n	n	n	n	13
CCOc1cc(-c2sc(Nc3ccc(CC)cc3)n[n+]2-c2ccccc2)ccc1OC	n	n	n	x	n	n
CCCN1CCN(c2ncnc3scc(C4COc5ccccc5O4)c23)CC1 (stereo not drawn)	n	n	n	n	n	n
COCCn1c(=S)[nH]c2cc(C(=O)N3CC(C)CC(C)C3)ccc2c1=O (stereo not drawn)	n	n	n	n	n	n
NC(=O)Cn1nc(C(F)(F)F)c2c1CCCC2	n	n	n	n	n	27.3
CCN(CC)CCn1c(-c2ccc(C)cc2)nc(=S)c2c1CC(C)(C)OC2	n	n	n	n	n	14
CC1=NN(c2nc3ccccc3[nH]2)C(=O)/C1=C/N(C)C	91	n	n	x	113	n
CCc1cccc(NC(=O)COC(=O)/C=C/c2cccs2)c1	n	n	n	n	n	n
CCOC(=O)Cc1csc(NC(=O)NC2(C(F)(F)F)Oc3cc(Cl)c(Cl)cc3O2)n1	n	n	n	n	n	11
COc1ccc(-c2oc3cc(O)c(OC)c(O)c3c(=O)c2OC)cc1	n	n	n	n	x	n
COc1ccc(Nc2nc(NCc3ccco3)nc(N/N=C/c3ccc(O)cc3)n2)cc1	n	n	n	n	n	19
O=C(O)CC/C(=C\c1ccc(Cl)c([N+](=O)[O-])c1)c1nc2ccccc2s1	n	n	n	n	n	30
NC(N)=NS(=O)(=O)c1ccc(N/C=C/C(=O)c2ccc(Cl)c(Cl)c2)cc1	n	n	n	n	n	13
O=C(NCc1ccco1)c1cc2ccc(O)cc2oc1=O	n	n	n	60	n	n
COc1ccccc1NS(=O)(=O)c1ccc2oc(SCc3ccc(F)cc3)nc2c1	n	n	n	n	n	n
COc1cc2cc(Oc3ccc4ccc(=O)oc4c3)c(=O)oc2cc1OC(C)=O	n	n	n	n	n	n
COc1cc(NS(=O)(=O)c2ccc(F)cc2)c(C(=O)O)cc1OC	n	n	n	n	n	11.7
CN1CCN(CCCNC(=O)Nc2ccc([N+](=O)[O-])cc2)CC1	n	n	n	n	n	n
COc1ccc(C(=O)N2CCc3c([nH]c4ccccc34)C2C(F)(F)F)cc1 (stereo not drawn)	n	n	n	51.6	n	n
CN(c1ccc(C(=O)Nc2ccccc2C(=O)N2CCCC2)cc1)S(C)(=O)=O	n	n	n	n	n	15
CCOC(=O)c1ccc(NC(=O)c2nc[nH]c2C(=O)N[C@@H](CC(C)C)C(=O)OCc2ccccc2)cc1	n	n	n	63	n	n
Fc1ccc(NC(=S)NN=Cc2ccccc2Cl)cc1	x	n	x	x	x	n
COc1cc(NC(=O)CCc2nnc3ccc(N4CCN(C)CC4)nn23)cc(OC)c1	n	n	n	n	n	n
CCOC(=O)c1ccc(NC(=S)Nc2ccc(Br)cc2N)cc1	n	n	n	n	x	22.6
O=C(N/N=C/c1sc(N2CCOCC2)nc1-c1ccccc1)c1ccc(O)cc1	n	n	n	n	n	n
SMILES	CSC inhib	MPTP inh	Mdm2 MdmX PPI	SKKanGAS inh	Beta cell apopt	NR3A LBD binder
CCSc1n[nH]c2nc3c(c(=O)n12)C1(CCCC1)Cc1ccccc1-3	n	n	n	65	n	n
N#C/C(=C\c1c(N2CCCCC2)nc2ccccn2c1=O)S(=O)(=O)c1ccccc1	n	n	n	n	n	n
C/C(=N\Nc1nc2ccccc2[nH]1)c1ccc(Cl)s1	n	n	n	n	n	15.9
Oc1[nH]c2ccccc2c1N=Nc1ccc(C(F)(F)F)cn1	n	n	n	n	n	n
COc1ccccc1NC(=O)Nc1sccc1-c1nc2ccccc2s1	n	n	n	n	n	n
Cc1cccc2cc3c(N)c(C(=O)N4CCc5ccccc54)sc3nc12	n	n	n	n	n	n
C=CCn1c(C)cc(C(=O)COc2nncc3ccccc23)c1C	n	n	n	n	n	16
Cc1nnc(Sc2nc3ccccc3o2)c2ccccc12	n	n	n	n	n	n
Cc1ccc(-c2csc(NC(=O)C[n+]3cc(-c4ccccc4)n4c3CCC4)n2)cc1	n	n	n	n	n	n
COc1cc(/C=C2\SC(=S)N(CCCCC(=O)O)C2=O)ccc1OS(=O)(=O)c1ccc(C)cc1	n	n	n	n	n	31
